Changes are numbered by the printed parent chain. Over roughly 24,000 sequences, “enrichment r” has its median near 0.99; the highest 2% begin near 3.7. Only a selection was taken, and the highest values are over-represented in it overall.
T1: UNK ZnF1-3 (human, UniProt Q9C0B0 31-174)
T1 sequence: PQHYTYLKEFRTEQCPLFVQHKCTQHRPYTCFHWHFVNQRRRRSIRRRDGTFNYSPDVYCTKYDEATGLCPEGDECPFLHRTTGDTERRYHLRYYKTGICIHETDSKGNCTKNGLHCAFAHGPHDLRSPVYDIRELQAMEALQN

B1: chr2:217001844:217001845:+_ENSG00000079246_ENST00000392132|hu_hu|hu_hu_hu_mus_False|18_28 (ssRNA)
RNA: GGGAGUUCUACAGUCCGACGAUCACCAACUUGAGGAUUAGAUCUUUUGUCAUAAGCAUAUCGGACGAUGGCGACCAUGUUUAACUCAUCCAAAGCAUGAACGAGAGAGGAAAGUGCAACUGCAGCUGCCUCAUCAUCCUUUGCCAACAGAGGAUUGAGCAUCA
B2: 7301359_7301479_2013_3pUTR_ENSMUSG00000024764_ENSMUST00000025675|mouse|control|control (ssRNA)
RNA: GGGAGUUCUACAGUCCGACGAUCGACACCCAUGACAGGAAAGCAGUGGUACGCCACUGAAAGGCAUCCCAGGGGUGCCAAGACAGUGGCACGAGUGCCUCAUUGAGGCGGUGAGGGGUGGGGCUCGGGAGAACAGGCAAAGGGCAACAGAGGAUUGAGCAUCA
B3: chr12:39756943:39756944:-_ENSG00000139116_ENST00000544797|hu_mus|hu_hu_hu_mus_False|8_28 (ssRNA)
RNA: GGGAGUUCUACAGUCCGACGAUCGGUUUGGCUGUUACCCCCAAGGGAAUCCUGCAAGAGUCUUGUCAGCUUAGAGUCUCUGUAAGGGACAUGGGUGGCUCUCUUGCUCUUGUCUCCCAAGGCGCUGAUUACAUUGCCAAGAGCCAACAGAGGAUUGAGCAUCA
B4: chr13:48835921:48835922:+_ENSG00000136156_ENST00000378565|hu_hu|FALSE|FALSE (ssRNA)
RNA: GGGAGUUCUACAGUCCGACGAUCGAUAUGGGUUAUACAAAUUAGUAACACAAGUUAUUUCUUAAAUUCCAAACAUUUUCUAAAAUAUUAUUACAGCAGAUGCCUAGGAUAUUAAAACAUAAAGGUGGAAAUCAUUCUCUAAAUCAACAGAGGAUUGAGCAUCA
B5: chr11:69466387:69466388:+_ENSG00000110092_ENST00000227507|hu_hu|motif|central (ssRNA)
RNA: GGGAGUUCUACAGUCCGACGAUCACACGUAAAGGAUGGAACCUAAUCCUCUCCCGAGACGCCUCCUUUGUGUUAAUGCCGGUUCUUACAACAGAGAAACAAGUACAUUAAUAUAAAAACGAGUUGAUUAUUGGGGUAUAAAAUCAACAGAGGAUUGAGCAUCA
B6: chr5:128440902:128440903:+_ENSG00000066583_ENST00000173527|hu_mus|hu_hu_hu_mus_True|1_58 (ssRNA)
RNA: GGGAGUUCUACAGUCCGACGAUCUUGAACGGUGCUGCCAAGUCCUUUGGGGUAUUGUUCCGUUAUGAUAACUGGAAUUCCUAAAAUCCGAGCUCCUUGCAACAGUCUCUGUCCCACACUAAUGAUGUCCCCAAAGUACUUGAUCAACAGAGGAUUGAGCAUCA
B7: chr11:69466387:69466388:+_ENSG00000110092_ENST00000227507|hu_hu|FALSE|FALSE (ssRNA)
RNA: B5 RNA with G80U, G81A
B8: chr1:46159212:46159213:+_ENSG00000159596_ENST00000372025|hu_mus|hu_hu_hu_mus_True|58_58 (ssRNA)
RNA: GGGAGUUCUACAGUCCGACGAUCUCUGAUCCCUCCCAAGAAAGCUAGGAAACCGGCUCCAUAAGCCAUCUGAGUGAAAGCUAAUAUGGGGAUAUAAGACUUUGUUAUUACCAUGAGAAGUGGGGGAGCAGUAAAGGGGAUUAACAACAGAGGAUUGAGCAUCA
B9: chr1:109605286:109605287:-_ENSG00000197780_ENST00000461096|hu_mus|hu_hu_hu_mus_True|78_98 (ssRNA)
RNA: GGGAGUUCUACAGUCCGACGAUCAAGUUUCAGAGUAUUCAGUGAUCACCUCUUUAACAAUUGUAAUCCUUAUUAUAAGCUAAGCAGAAUAAUAAUUUAAUACCGUAAGUGAACUACACACAAAGCCUGAACCGCGAAAAUGGUCAACAGAGGAUUGAGCAUCA
B10: chr2:27445747:27445748:+_ENSG00000084774_ENST00000264705|hu_hu|FALSE|FALSE (ssRNA)
RNA: GGGAGUUCUACAGUCCGACGAUCGGAGGCAGGGUCACCAGGCCCAUUACUUAAGAAGAGACCCUCAUACUCUUGGCUGUCUAGUGCAUGGUCCCAGGGUACCACAGUGACCUCAGCCCCACGCUGGCAGAGGCAUCGGAUCUGCAACAGAGGAUUGAGCAUCA
B11: chr9:95013113:95013114:-_ENSG00000196305_ENST00000443024|hu_hu|hu_hu_hu_mus_False|68_88 (ssRNA)
RNA: GGGAGUUCUACAGUCCGACGAUCCUCAGUCAGAAAGGGCGUGUAAGGAGCCAUAAGUCUGCACAGAGAAAGCAGAACACUGAACAGUGUCUCCAGAGCCAUGACACAGUCUUCCACCCCACUCUCACCCUUUAACCUCCUCCUCAACAGAGGAUUGAGCAUCA
B12: 142899929_142900494_654_CDS_ENSMUSG00000031004_ENSMUST00000033310|mouse|control|control (ssRNA)
RNA: GGGAGUUCUACAGUCCGACGAUCAAGGCCCUUGGCAUACACAAAAGAUCUUCUUGAAGCAGUCAUUUUUGAAGCUUUGGUAUCUUGACCUUCCCCAUCAGGGUCAGCACAGAAGCUAUCUCUUGAGGCUCGCCUUGAUGGUUCCAACAGAGGAUUGAGCAUCA

Biological target: T1, UNK ZnF1-3
Test: nsRBNS (natural sequence RNA bind-n-seq); RBNS binding buffer (assumed for nsRBNS): 25 mM Tris pH 7.5, 150 mM KCl, 3 mM MgCl2, 0.01% Triton X-100, 500 ug/ml BSA, 20 U/ml SUPERase-In, 4 C; UNK is unkempt and MSI1 is Musashi-1; names of the RNAs are library labels; protein concentration not given here; high values mean tight binding

Binder | binding signal
B1 | 1.42 enrichment R
B2 | 1.24 enrichment R
B3 | 0.697 enrichment R
B4 | 1.52 enrichment R
B5 | 4.6 enrichment R
B6 | 0.681 enrichment R
B7 | 5 enrichment R
B8 | 1.4 enrichment R
B9 | 0.993 enrichment R
B10 | 1.01 enrichment R
B11 | 1.57 enrichment R
B12 | 0.52 enrichment R
